Source: PubChem (National Center for Advancing Translational Sciences (NCATS))
Rows were chosen to be rich in hits. Some 3.8% of all compounds tested hit in one or more screens of this group.
ATXN2 expr inh = reduces ATXN2 reporter expression in HEK-293 cells; HEK-293 ATXN2-luciferase reporter, luminescence, 24 h; AID 1745845; hit rate 0.72% among 360,000; Potency, µM (titrated, usually from 57 µM), most hits filed as inhibitors; note: nearly all actives have a fitted effect of over 55% in size
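qHTS (up to 57 uM final) was run with 24 h compound exposure of reporter cells at 37 °C. Each well was multiplexed: SteadyGlo luminescence measured ATXN2-luciferase expression after a fluorogenic Gly-Phe-AFC viability readout (25 uM final).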
TGFb inhibitor = inhibitors of TGF-b signaling. HepG2 CAGA-GFP TGF-b/SMAD3 reporter, GFP fluorescence, 18 h; TGF-beta stimulated, 500 pg/mL final. AID 588855. hit rate 1.2% among 410,000. Potency, µM (highest dose often 46.1 µM), actives largely listed as inhibitors; note: nearly all actives have a fitted effect of over 65% in size
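HEPG2 CAGA-GFP reporter cells (1000/well, DMEM with 1% FBS) received compounds, then recombinant TGF-beta at 500 pg/mL final for 18 hours at 37 degrees C. Per-cell GFP summed per well was normalised to unstimulated and stimulated DMSO controls before curve fitting.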
HT1080NT lethal = kills 2HG-producing HT-1080-NT fibrosarcoma cells; AID 686970; hit rate 1.6% among 360,000; Potency, µM (doses to about 46.1 µM), hits mostly cytotoxic; HT-1080-NT fibrosarcoma viability, CellTiter-Glo ATP luminescence, 48 h;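 note: NT is the 2HG producing partner of a matched IDH1 knockdown line; nearly all actives have a fitted effect of over 55% in size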
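750 cells/well, RPMI + 5% FBS; 2 h settle, compound pin-transfer, 48 h at 37 degrees C. CellTiter-Glo 10 min RT, luminescence. Normalized to DMSO and media-only wells.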
HT1080 IDH1KD tx = kills HT-1080 cells with IDH1 knockdown | HT-1080 IDH1 knockdown viability, ATP luminescence, 48 h | Potency, µM (series often up to 46.1 µM), actives largely listed as cytotoxic | hit rate 2% among 360,000 | AID 686971
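Cytotoxicity counter-line: IDH1KD HT-1080, 48 h, CellTiter-Glo. Curves classed by r2, magnitude and activity.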
ATXN viability = viability counter-screen for ATXN expression inhibitors; S2 cells (HEK-293 line with an ATXN2-luciferase reporter) viability, CellTiter-Fluor protease fluorescence, 24 h; Potency, µM (titrated, usually from 56.7 µM), hits mostly cytotoxic; hit rate 0.49% among 400,000; AID 651635; note: nearly all actives have a fitted effect of over 40% in size
HepG2 viability = kills HepG2 cells in TGF-b inhibitor counter-screen; Potency, µM (highest dose often 46.1 µM), actives largely listed as cytotoxic; hit rate 0.76% among 410,000; HepG2 CAGA-GFP viability, ATP luminescence, 18 h
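CellTiter-Glo luminescence gave cytotoxicity after 18 hours at 37 degrees C. The cells were HepG2 CAGA-GFP in 1% FBS DMEM, stimulated with 500 pg/mL TGF-beta after compound addition. %Activity was normalised to no-cell wells (complete cell-killing) and DMSO (no toxicity), and curves were fitted and classified.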
Of the large screens only hits and unclear results are named; the others gave an inactive call. Calls come from the whole dose curve; as a rule, active = well fitted curve in the direction sought with a large enough effect; inconclusive = small, poorly fitted or top-dose-only effect, or another doubt; inactive = no such curve, though single readings can be large; an effect the other way counts as inactive or inconclusive.

Cc1cccc(-n2nc([N+](=O)[O-])c(=NC3CCN(Cc4ccccc4)CC3)n2O)c1	TGFb inhibitor inconclusive, HepG2 viability 16µM (no result: ATXN2 expr inh)
COc1ccc(-c2cc(C)no2)cc1S(=O)(=O)Nc1cccc(C)c1	HT1080 IDH1KD tx inconclusive
O=C1[C@H](Cc2ccccc2)NC/C=C\C[C@H](c2ccc(Cl)cc2)N1Cc1ccc(Cl)cc1	TGFb inhibitor inconclusive (no result: ATXN2 expr inh, HT1080NT lethal, HT1080 IDH1KD tx, ATXN viability)
CCOC(=O)C1=C[C@@H](C(C)(C)C)N(S(=O)(=O)c2ccc(C)cc2)[C@H]1c1ccc(Cl)c(Cl)c1	TGFb inhibitor inconclusive, HT1080NT lethal 14.6µM, HT1080 IDH1KD tx 14.6µM
OC1(c2cccc(C(F)(F)F)c2)CCN(c2ncnc3c2[nH]c2ccccc23)CC1	TGFb inhibitor inconclusive, HT1080NT lethal 23µM, HT1080 IDH1KD tx inconclusive, ATXN viability inconclusive
O=C(NOCC(O)CO)c1cc(Br)c(F)c(F)c1Nc1ccc(I)cc1F (stereo not drawn)	none (no result: TGFb inhibitor, HT1080NT lethal, HT1080 IDH1KD tx, ATXN viability, HepG2 viability)
Cc1cc2c(c(C)c1Cl)C(c1ccc3c(c1)OCO3)CC(O)(c1ccccc1)O2 (stereo not drawn)	TGFb inhibitor 20µM, HepG2 viability 17.8µM (no result: ATXN2 expr inh, HT1080NT lethal, HT1080 IDH1KD tx, ATXN viability)
CON=C1C[C@]2(C[C@@H]3C[C@@H](C/C=C(\C)C[C@@H](C)/C=C/C=C4\CO[C@@H]5[C@H](O)C(C)=C[C@@H](C(=O)O3)[C@]45O)O2)O[C@H](/C(C)=C/C(C)C)[C@H]1C	ATXN viability 16µM (no result: ATXN2 expr inh, TGFb inhibitor, HT1080NT lethal, HT1080 IDH1KD tx, HepG2 viability)
O=C(Nc1ccccc1Cl)Nc1ccccc1Cl	none
Cc1ccc(-c2csc(NC(=O)CSc3nnc4c(n3)[nH]c3ccccc34)n2)cc1	ATXN2 expr inh inconclusive, HT1080NT lethal 18µM, HT1080 IDH1KD tx 21µM, ATXN viability inconclusive
Cc1cc(O)cc(O)c1C=NCc1ccco1	ATXN2 expr inh inconclusive, TGFb inhibitor 20µM, HT1080NT lethal inconclusive, HT1080 IDH1KD tx inconclusive, ATXN viability 18µM
COc1cc(=O)n2c(c1C(=O)N(C)Cc1nonc1C)CCN(C(=O)c1cc(C)ccc1C)CC2	none (no result: ATXN2 expr inh, TGFb inhibitor, HT1080NT lethal, HT1080 IDH1KD tx, HepG2 viability)
CCC(=O)Nc1sc2c(c1C#N)CCC2	none
O=C1C=C(O)c2c(O)cc(O)c(O)c2C1=O	TGFb inhibitor inconclusive, ATXN viability inconclusive
O=C(O)c1cccc(Cn2c(Cl)c(/C=N/NC(=O)c3ccccc3Cl)sc2=O)c1	ATXN viability inconclusive
COc1cccc(NC(=O)c2ccc3c(c2)OCCO3)c1	ATXN2 expr inh inconclusive, HT1080NT lethal inconclusive, HT1080 IDH1KD tx inconclusive, HepG2 viability 14.1µM
CCCC1=Nc2cc(C(=O)N3CCCC3)ccc2Sc2ccc(C)cc21	HT1080 IDH1KD tx inconclusive
CC(C)(C)[C@H](NC(=O)c1ccc(N)c(Cl)c1)C(=O)N1CCC[C@@H]1C(=O)N[C@H](C#N)CC(=O)O	none (no result: TGFb inhibitor, HT1080NT lethal, HT1080 IDH1KD tx, ATXN viability, HepG2 viability)
CCCN(CCC)C(=O)Cn1c(=O)n(Cc2ccc(C(=O)NCCc3ccc(Cl)cc3)cc2)c(=O)c2ccccc21	none (no result: HT1080NT lethal, HT1080 IDH1KD tx)
[O-][n+]1onc2c1CCc1c-2nn(-c2ccccc2Cl)[n+]1[O-]	ATXN2 expr inh 28µM, TGFb inhibitor inconclusive, HT1080NT lethal inconclusive, HT1080 IDH1KD tx 11µM, ATXN viability inconclusive
COc1ccc(Cc2c(-c3ccc(F)cc3)nc3ccc(Br)cn23)c(C)c1	none
CC(C)NC(=O)c1c(O)c2ccccc2[nH]c1=O	HT1080NT lethal inconclusive, HT1080 IDH1KD tx 3.2µM
Cc1cccc(N2CC(c3nc4ccccc4n3CCC3CCCCC3)CC2=O)c1 (stereo not drawn)	TGFb inhibitor inconclusive (no result: HT1080NT lethal, HT1080 IDH1KD tx)
C=C1CC2(OC1=O)c1ccccc1CCc1ccccc12	ATXN2 expr inh 6µM, TGFb inhibitor 8.9µM, HT1080NT lethal inconclusive, HT1080 IDH1KD tx 5.8µM, HepG2 viability 14µM (no result: ATXN viability)
O=C(CN1C(=O)CCSc2ccc(S(=O)(=O)N3CCCC3)cc21)Nc1cccc(F)c1	none (no result: ATXN2 expr inh, HT1080NT lethal, HT1080 IDH1KD tx, ATXN viability)
CC(C)[C@H]1COCCS(=O)(=O)N1Cc1cccc([N+](=O)[O-])c1	none (no result: ATXN2 expr inh, HT1080NT lethal, HT1080 IDH1KD tx, ATXN viability)
N#CC1=C(N)NC(SCc2ccc(Cl)cc2)=C(C#N)C12CCCCC2	TGFb inhibitor inconclusive, HT1080NT lethal inconclusive, HT1080 IDH1KD tx 21µM
O=C(/C=C/c1ccnc2ccccc12)c1cccs1	TGFb inhibitor inconclusive, HT1080NT lethal 18µM, HT1080 IDH1KD tx 18µM, ATXN viability inconclusive, HepG2 viability 5.6µM
O=C1NC(c2cccc3ccccc23)Nc2ccc(Cl)cc21 (stereo not drawn)	ATXN2 expr inh inconclusive, TGFb inhibitor 3.98µM, HT1080NT lethal 0.581µM, HT1080 IDH1KD tx 0.517µM, ATXN viability inconclusive
